Shown are actives, neighbours in structure and some others; about 1.1% of the full set was active somewhere.
CaV13 ICDI inh – Primary screen for inhibitors of IQ motif and Ca2+-dependent inactivation inhibitor domain binding in CACNA1D, Förster resonance energy transfer in living cells, … | inhibition, % at 12.3 µM | 0.098% of 340,000 active | HEK cells, CFP/YFP FRET ICDI-IQ, plate reader, 10 min; percent FRET-ratio fall versus neutral wells;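 active means mean replicate inhibition of at least 30% and at least 1% of replicates passing that level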
VLA-4 inh – inhibition in a human VLA-4 binding assay. P13612. inhibition, % (about 7 µM as worked out from the volumes in the protocol). VLA-4 expressing cells, ligand binding flow cytometry. 0.2% of 330,000 active. AID 2557; in the data active means inhibition above about 50%
Target sequence (P13612 whole entry, looked up): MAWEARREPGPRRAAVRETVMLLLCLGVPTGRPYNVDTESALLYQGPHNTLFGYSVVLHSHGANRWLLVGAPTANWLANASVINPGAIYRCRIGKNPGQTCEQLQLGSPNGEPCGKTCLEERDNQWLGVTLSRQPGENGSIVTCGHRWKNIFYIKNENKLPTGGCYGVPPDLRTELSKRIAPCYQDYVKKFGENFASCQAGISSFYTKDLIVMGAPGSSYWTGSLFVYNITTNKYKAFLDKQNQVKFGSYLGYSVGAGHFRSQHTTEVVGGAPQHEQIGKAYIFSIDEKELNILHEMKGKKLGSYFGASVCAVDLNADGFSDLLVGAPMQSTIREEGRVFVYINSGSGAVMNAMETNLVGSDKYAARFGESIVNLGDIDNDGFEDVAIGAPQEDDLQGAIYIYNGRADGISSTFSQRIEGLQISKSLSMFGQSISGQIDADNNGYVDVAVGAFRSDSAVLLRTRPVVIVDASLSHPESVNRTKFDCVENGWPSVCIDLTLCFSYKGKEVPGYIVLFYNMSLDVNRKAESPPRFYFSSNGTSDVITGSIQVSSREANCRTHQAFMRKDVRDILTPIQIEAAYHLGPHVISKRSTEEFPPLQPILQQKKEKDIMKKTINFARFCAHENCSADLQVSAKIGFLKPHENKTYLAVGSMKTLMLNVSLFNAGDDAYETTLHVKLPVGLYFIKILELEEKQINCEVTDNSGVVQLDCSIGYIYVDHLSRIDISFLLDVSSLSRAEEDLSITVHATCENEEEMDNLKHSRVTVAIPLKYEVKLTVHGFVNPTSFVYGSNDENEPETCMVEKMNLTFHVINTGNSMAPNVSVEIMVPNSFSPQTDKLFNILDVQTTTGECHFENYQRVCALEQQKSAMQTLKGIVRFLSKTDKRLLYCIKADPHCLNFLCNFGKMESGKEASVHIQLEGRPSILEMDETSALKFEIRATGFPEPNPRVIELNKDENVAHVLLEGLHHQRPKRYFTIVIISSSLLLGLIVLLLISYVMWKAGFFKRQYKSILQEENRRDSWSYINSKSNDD
ABCB6 inh 2 – blocks the human ABCB6 transporter. Q9NP58. K562-ABCB6 porphyrin accumulation, flow cytometry, 1 h; stronger effect = lower value. fluorescence ratio to DMSO, % at 10 µM. 0.19% of 360,000 active;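 active means fluorescence ratio to DMSO below 75%, the collection mean minus 3 SD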;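 further: signal is porphyrin accumulated inside mitochondria; lower ratio means ABCB6 inhibition with less porphyrin fluorescence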
Exocytosis inh – lytic granule exocytosis inhibition; TALL-104 LAMP-1 surface exposure, flow cytometry; cells stimulated with thapsigargin and PMA; inhibition, % at 10 µM; 0.66% of 360,000 active;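 active means inhibition above about 55%, limit read from the data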
Granule exo CP1 – blocks lytic granule exocytosis; shares compounds with Exocytosis inh; TALL-104 cells, LAMP-1 externalization, flow cytometry; stimulated with PMA plus thapsigargin; inhibition, % at 10 µM; 11% of 1,500 active; AID 651954; in the data active means inhibition above about 60%
A number is an active result; - = inactive; . = no result shown.

SMILES	CaV13 ICDI inh	VLA-4 inh	ABCB6 inh 2	Exocytosis inh	Granule exo CP1
O=C(CNC(=O)c1ccc(-c2ccccc2)cc1)OCc1c(F)cccc1Cl	-	-	-	-	.
CCN(CC(=O)NCc1ccc(F)cc1)C(=O)CN1CCN(c2ccc(OC)cc2)CC1	-	-	-	-	.
O=C1[C@@H]2Cc3ccccc3CN2C(=O)N1c1cccc(F)c1	-	-	-	-	.
Nc1[nH]c(C(=O)c2ccccc2)c(-c2ccc3ccccc3c2)c1C(=O)NCc1ccc(-c2ccccc2)cc1	-	.	.	.	.
Cc1ccc(N(Cc2ccccc2F)S(C)(=O)=O)c(C)c1	-	-	-	-	.
COc1ccccc1-n1c(SCC(=O)NCc2ccc3c(c2)OCO3)nc2cc([N+](=O)[O-])ccc21	-	-	-	95	-
CCN(CC)C(=O)C1=C(C)N(CCCOC)C(=O)C(CC(=O)NCCCN(C)C)C1 (stereo not given)	-	.	-	-	.
Oc1cccnc1SCc1ccccc1	-	-	-	-	.
O=C(NCCc1c[nH]c2ccccc12)c1ccc(F)cc1F	-	-	-	-	.
Nc1[nH]c(C(=O)c2ccccc2)c(-c2ccc(Cl)cc2F)c1C(=O)NCCc1c[nH]c2ccccc12	-	.	.	.	.
Cc1nc(S/C(=C/c2ccc(-c3ccc(C(=O)O)cc3)o2)C(=O)O)n[nH]1	-	-	-	-	.
c1ccc(CN2CCN(C3CCCSc4ccccc43)CC2)cc1 (stereo not given)	-	-	-	60	-
COc1ccc(C(=O)/C=C2\C(=O)Nc3ccc(Br)cc32)cc1	-	.	-	82	-
Cc1cc(C)n(CCc2nc(-c3cc4ccccc4o3)cs2)n1	-	-	-	-	.
O=C1CC(N2CCN(Cc3ccccc3)CC2)C(=O)N1 (stereo not given)	-	-	-	-	.
O=C(NNC(=O)C1CCCO1)c1ccc(F)cc1 (stereo not given)	-	-	-	-	.
Cc1cc(C)n(CCc2nc(-c3ccc(C)o3)cs2)n1	.	-	-	68	-
COc1ccc2oc(=O)cc(CN(C)Cc3ccccc3)c2c1	-	-	-	72	-
CN(c1ccccc1)S(=O)(=O)c1cccc(NC(=O)c2ccc3ncsc3c2)c1	-	-	-	67	-
COc1ccccc1-c1ccc([C@@H]2C[C@H]3[C@H](CON3C)CN2C(=O)c2ccco2)cc1	-	.	-	-	.
Cc1ccc(S(=O)(=O)Nc2cc3c(C(=O)Nc4ccccc4)c(C)oc3c3ccccc23)cc1	-	-	-	-	.
COc1ccccc1CNc1nc(NCCOc2ccccc2)c2sccc2n1	-	.	-	56	-
CCc1nccn1C(=O)c1cnn2c(C(F)F)cc(-c3ccc(C)cc3)nc12	-	-	-	89.3	-
CC(=O)Nc1ccc2sn(-c3ccccc3)c(=O)c2c1	-	.	-	60	94
COc1ccc(N(CC(=O)NC2CCS(=O)(=O)C2)S(=O)(=O)c2ccc(Cl)c(Cl)c2)cc1 (stereo not given)	-	.	-	-	.
SMILES	CaV13 ICDI inh	VLA-4 inh	ABCB6 inh 2	Exocytosis inh	Granule exo CP1
COc1ccc(C(=O)CC2(O)C(=O)N(CN3CCOCC3)c3ccc(Br)cc32)cc1 (stereo not given)	-	.	.	.	.
COc1ccc(-n2sc3ccccc3c2=O)cc1	-	.	-	84.2	99.9
COc1ccc(OC)c(NC(=O)COc2ccc(S(=O)(=O)N3CCCC3)cc2)c1	-	-	-	-	.
COc1cc(Cl)c(CN2CCCC(CO)(Cc3ccccc3F)C2)cc1OC (stereo not given)	-	-	-	66	-
Fc1cccc(CNc2ncnc3ccc(-c4ccc5c(c4)OCO5)cc23)c1	-	-	-	65	-
CCCCC(=O)Nc1nc(C)c(-c2csc(Nc3ccccc3OC)n2)s1	-	-	-	57	-
C[C@@H](c1ccccc1)N1C[C@@H](COCc2ccccc2)Oc2cc(N3CC[C@H](N(C)C)C3)ccc2S1(=O)=O	-	.	-	70	-
Cc1ccc(S(=O)(=O)c2c(C(=O)c3ccccc3)cnc3cc4c(cc23)OCCO4)cc1	-	-	-	-	.
Cc1cc2oc(=O)cc(CN(C)Cc3ccccc3)c2cc1C(C)C	-	-	-	69	-
Cc1cc(NCc2ccccn2)n2ncc(-c3ccccc3)c2n1	-	-	-	-	.
Cn1c(=O)c(N)c2c3c(c(Br)ccc31)C(=O)c1ccccc1-2	-	-	-	86	68
CCCCC[C@@H](C)N1C[C@@H](COCc2ccccc2)Oc2cc(N3CC[C@H](N(C)C)C3)ccc2S1(=O)=O	-	.	-	56	69
COc1ccc(OC)c(S(=O)(=O)NCC2CCN(C(=O)C(=O)c3cccs3)CC2)c1	-	.	.	.	.
CC1(C(=O)Nc2ccc(F)cc2F)CCN1C(=O)Cc1ccccc1 (stereo not given)	-	.	-	-	.
O=C(N[C@H](C(=O)N1CCC[C@H]1C(=O)NCCc1ccccc1Cl)c1ccccc1)c1ccc(Cl)c(Cl)c1	-	.	.	.	.
CCCCn1c(-c2nonc2NC(=O)c2ccccc2Cl)nc2ccccc21	-	.	-	77.1	-
O=[N+]([O-])c1cccc(S(=O)(=O)N2CCN(c3ccccn3)CC2)c1	-	-	-	-	.
COC(=O)C(NC(=O)CNS(=O)(=O)c1ccc(Br)cc1)c1ccccc1 (stereo not given)	-	-	-	62.0	-
O=C(O)Cn1c(=O)n(Cc2ccccc2)c2ccccc21	-	-	-	57.7	-
Cc1ccc(-c2nnc(N3CCCCCC3)c3ccccc23)cc1	-	-	-	66	-
O=C(NCc1ccccc1Cl)c1csc([C@@H]2O[C@H](CO)[C@H](O)[C@H](O)[C@H]2O)n1	-	.	-	-	.
O=C(COc1ccc(S(=O)(=O)NC2CCCCC2)cc1Cl)NCC1CCCO1 (stereo not given)	.	-	-	-	.
CCC1C(=O)NCCN1C(=O)c1ccc2nc(Cc3cccc(Cl)c3)oc2c1 (stereo not given)	-	-	-	-	.
COc1cc(OC)c(OC)cc1CNCCSc1nnnn1C	-	-	-	-	.
CN1CCN(c2ccc(NC(=O)c3cccc(OCc4ccccc4)c3)cc2)CC1	-	-	-	58	-
SMILES	CaV13 ICDI inh	VLA-4 inh	ABCB6 inh 2	Exocytosis inh	Granule exo CP1
Cc1ccc2oc(C(=O)N(C)Cc3ccc(C)o3)c(C)c2c1	-	-	-	81	-
CCC(C)N1CCN(C(=O)C2CCN(S(=O)(=O)c3c(C)noc3/C=C/c3ccco3)CC2)CC1 (stereo not given)	-	-	-	-	.
CC1CCCN(CCOc2cccc(Oc3ccccc3)c2)C1 (stereo not given)	-	-	-	60	-
O=C(Nc1cccc(O)c1)N1CCOCC1	.	-	-	-	.
N=c1n(CCN2CCCCC2)c2ccccc2n1CC(=O)c1ccc(Cl)c(Cl)c1	-	-	-	83	-
CC(=O)OC1CC(C)N(C(=O)c2ccccc2)c2ccc(C)cc21 (stereo not given)	-	-	-	-	.
